Screening results deposited in PubChem BioAssay by National Center for Advancing Translational Sciences (NCATS).
Integrin act MD: activates integrin-mediated alleviation for muscular dystrophy | AID 624291 | Potency, µM (top dose mostly 38.3 µM), actives largely listed as activators | alpha7betagal myoblasts, beta-gal FDG fluorescence, 48 h | 350,000 compounds, 0.064% hits; further: nearly all actives have a fitted effect of over 60% in size
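alpha7betagal+/- myoblasts (passage 13, 250/well) treated 48 h at 37C with compounds at 1:260 dilution of DMSO stock. Lysed, then beta-galactosidase activity read as FDG fluorescence (ex 480/em 540) after 30 min, with pre-read for autofluorescence.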
PTHR1 ag: agonists of human PTHR1 parathyroid hormone receptor | Q03431 | AID 743266 | 410,000 compounds, 0.075% hits | Potency, µM (series often up to 115 µM), actives largely listed as activators | HEK293 GP2 PTHR1 cells, GloSensor cAMP luminescence, 1 h; further: nearly all actives have a fitted effect of over 55% in size
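HEK-293-derived GP2 cells expressing PTHR1 and a GloSensor cAMP reporter, 3,000/well, plated overnight, given luciferin plus IBMX (each 0.5 mM as added) for 1 h at 37 °C, then compound for 1 h at 37 °C. Luminescence was read after 15 min at room temperature.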
DRD3 agonist: agonists of human D3 dopamine receptor; P35462; D3R DiscoveRx beta-arrestin cells, luminescence, 90 min; max activation, %; 410,000 compounds, 0.58% hits; AID 652048; in the data active means max activation above about 30%
Target sequence (P35462 whole entry, looked up): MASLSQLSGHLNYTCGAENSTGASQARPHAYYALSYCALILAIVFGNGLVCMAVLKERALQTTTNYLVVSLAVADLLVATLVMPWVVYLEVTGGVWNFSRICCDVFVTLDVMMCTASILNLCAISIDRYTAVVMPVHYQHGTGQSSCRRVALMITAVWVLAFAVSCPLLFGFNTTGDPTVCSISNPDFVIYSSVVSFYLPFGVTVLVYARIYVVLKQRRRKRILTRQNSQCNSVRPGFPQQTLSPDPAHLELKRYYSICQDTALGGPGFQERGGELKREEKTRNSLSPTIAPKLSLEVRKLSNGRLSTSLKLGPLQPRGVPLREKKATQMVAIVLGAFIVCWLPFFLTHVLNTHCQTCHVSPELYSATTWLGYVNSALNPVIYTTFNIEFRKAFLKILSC
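Cells at 1500/well, incubated overnight, then treated with pinned compounds (dopamine as control) for 90 min at 37 degrees C. DiscoveRx reagent added for 30 - 60 minutes at room temperature; luminescence read.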
DRD3 antagonist: antagonists of human D3 dopamine receptor; max response, negative = inhibition, %; AID 652054; D3R cells, DiscoveRx beta-arrestin luminescence, antagonist mode; hits give low values; P35462; 360,000 compounds, 2.5% hits; in the data active means max response below about -50%; inconclusive means no clear call, values can overlap the other calls
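Cells expressing the human receptor were seeded at 1500 cells/well, incubated overnight at 37 degrees C in 5% CO2, then exposed to library compounds with dopamine controls for 90 minutes at 37 degrees C before luminescent detection.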
CBFb-RUNX1 inh: CBF-beta/RUNX1 interaction disruption; Q01196+Q13951; AlphaScreen CBFb-His/RUNX1-biotin binding, biochemical; Potency, µM (top dose mostly 59.8 µM), actives largely listed as inhibitors; 230,000 tested, under 10 active; AID 1477
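Bead-based AlphaScreen assay; binding partners His-tagged CBF-beta and biotinylated RUNX1 at 30 nM each. Compound exposure 15 min after a 20-min protein preincubation; bead step 90 min; all steps at room temperature.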
MBNL1-CUG inh: inhibitors of human MBNL1 binding to CUG repeat RNA; Q9NR56; TR-FRET MBNL1-His/biotin-(CUG)12 binding, 665/545 ratio; Potency, µM (doses to about 57.5 µM), hits mostly inhibitors; 280,000 compounds, 0.036% hits; AID 2675; active means well fitted inhibition curve with a large enough effect in the signal ratio, with a control signal flat, not every such curve was filed as active; inconclusive means small, poorly fitted or top-dose-only effect, or effect the other way, or a change in a side signal; inactive means no such curve, though single readings can be large or run the other way; the % refers to the signal ratio
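Ratiometric TR-FRET (665 over 545 nm, excitation 340 nm) tracks disruption of MBNL1-His/biotin-(CUG)12 complex after 60 min at room temperature, with compounds at 92 nM to 58 uM final.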
Numbers stand for hits; - = inactive; ? = inconclusive; . = not tested or not shown; ! = not confirmed by another sample. Hits are enriched below; roughly 2.8% of the tested compounds scored in any of these assays. Unless noted, the call rests on the fitted dose curve; in most records, active means well fitted curve in the direction sought with a large enough effect; inconclusive means small, poorly fitted or top-dose-only effect, or another doubt; inactive means no such curve, though single readings can be large; an effect the other way counts as inactive or inconclusive.

SMILES	Integrin act MD	PTHR1 ag	DRD3 agonist	DRD3 antagonist	CBFb-RUNX1 inh	MBNL1-CUG inh
CN(C)c1ccc(/C=C2\Oc3ccc(C#Cc4cccc(N)c4)cc3C2=O)cc1	-	-	56	-	.	.
COCCCNC1=C(C#N)C(=O)NC(c2cccs2)S1 (stereo not drawn)	-	-	-	-	.	.
CC12C(=O)N(c3nccs3)C(=O)C1(C)C1CCC2O1 (stereo not drawn)	-	-	-	-	.	.
COc1ccccc1C(=O)NCCOc1ccc(C(C)(C)C)cc1	8.9µM	-	-	-	.	-
CCOC(=O)CC(NC(=O)CCc1c(C)nc2c(-c3ccccc3)c(C)nn2c1C)c1ccc(OC(C)C)cc1 (stereo not drawn)	.	-	36.3	.	.	.
Cc1ccc(C)c(NC(=O)CSc2c3c(nc4ccc(Cl)cc24)CCCC3)c1	.	-	42.5	.	.	.
N#C/C(=C\c1ccc(Br)cc1)c1nc(-c2cc3cc(Br)ccc3oc2=O)cs1	.	-	-	.	.	.
O=C(NCCN1CCC(Cc2ccccc2)CC1)C1CCCN(S(=O)(=O)c2cnc[nH]2)C1 (stereo not drawn)	-	-	-	-77	-	-
COc1ccc(C(=O)N/N=C(\C)c2ccccn2)cc1OC	-	-	-	-54	.	-
COc1ccc(CCN2C(=O)CSC2=Nc2ccc(C(C)C)cc2)cc1OC	-	-	43	-	-	-
O=C(Oc1ccc(Cl)c2cccnc12)c1cccnc1	-	-	-	-70.0	.	-
OC(c1ccccc1)(c1ccccc1)C1CCN(CCCOc2ccccc2Cl)CC1	.	-	-	-80	.	.
Cc1nc(Nc2ccc(S(=O)(=O)N3CCCCC3C)cc2)c2nnn(Cc3ccccc3)c2n1 (stereo not drawn)	-	-	-	-59	-	-
O=S(=O)(Nc1ccon1)c1ccc(F)c(F)c1	-	-	-	-81	.	-
COc1ccc(/C=N/N2C(=O)CSC2=S)cc1Br	-	-	36.5	-	.	.
O=C1C(=C2CCc3ccccc32)Cc2ccccc21	-	-	-	-	.	.
C[C@H](CO)N1C[C@H](C)[C@@H](CN(C)Cc2ccncc2)Oc2c(cccc2N(C)C)C1=O	-	-	-	-	.	.
CN1OC[C@@H]2CN(Cc3cc(Cl)cc(Cl)c3)[C@H](c3cccc(-c4ccc(C#N)cc4)c3)C[C@@H]21	-	-	-	-	.	.
COc1ccc(S(N)(=O)=O)cc1C(=O)NCCCN1CCN(c2cccc(Cl)c2)CC1	-	-	-	-50.0	-	-
Cc1ccccc1NC(=O)NCCCN1CCN(c2ccccc2)CC1	-	-	49.6	?	-	-
COC(=O)[C@]12CCCCC=C1N(Cc1ccccc1)C(=O)[C@H](CC(=O)N1CCC(c3ccccc3)CC1)C2	.	-	-	-	.	.
O/N=C/c1cc(Br)ccc1OCc1ccc(F)cc1	-	-	-	-	.	.
Cc1ccc([C@H]2C(C(=O)O)=CC[C@@H](c3ccc(Cl)cc3)N2S(=O)(=O)c2ccc(C)cc2)cc1	-	-	-	-51.3	.	.
O=C(NCN1CCN(c2ccccc2F)CC1)c1ccccc1	-	-	-	?	-	-
Cc1cc(OCC(O)CN2CCN(c3cccc(Cl)c3)CC2)ccc1Cl (stereo not drawn)	.	-	-	.	.	.
SMILES	Integrin act MD	PTHR1 ag	DRD3 agonist	DRD3 antagonist	CBFb-RUNX1 inh	MBNL1-CUG inh
CCCCN(C)CCNC(=O)CN1C(=O)CSc2ccc(S(=O)(=O)N3CCCC3)cc21	-	-	-	-	.	-
COc1cc(/C=C2/SC(=S)N(Cc3ccccc3)C2=O)ccc1O	-	-	-	-61	.	-
COc1ccc(NS(=O)(=O)N2CCOCC2)cc1	-	-	-	-	.	-
CCCCCCSc1cc(-c2nc3ccc(C)cn3c2NCCCC)ccc1OC	-	-	71	-	.	.
COc1ccccc1N1CCN(CCCCNC(=O)c2ccc3ccccc3c2)CC1	.	-	.	.	-	.
Cc1ccc(C)c2nc3sc(C(=O)N4CCCc5ccccc54)c(N)c3cc12	-	-	-	-53.8	-	-
COC(=O)c1[nH]c2ccc(C)cc2c1NS(=O)(=O)c1ccc(F)c(C)c1	-	-	-	-51.2	-	-
CC(CCc1ccc(O)cc1)NC1c2ccccc2-c2ccccc21 (stereo not drawn)	-	-	-	-	.	-
